Experimental data: the supplement of paper PMC10849652
About 7,900 targets were measured; listed, in parts, are those with a hit and a random draw of the rest. About 0.6% of all pairs of compound and target were hits.

compound: c1cn2cc(-c3ccc4cn[nH]c4c3)nc(Nc3ccc(N4CCOCC4)cc3)c2n1 [entospletinib]; test: log2 fold change, soluble protein after heating vs DMSO (PISA); higher = thermal stabilisation; K562 cells, 10 uM, 30 min; active = over 0.2 and 3.5 SD of the protein, either way, in both replicates (recomputed)
Procedure, shortened: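 Values are thermal stability changes relative to control samples and are taken from duplicates. They are stated as log2 fold changes. Before quantification by TMTpro 16plex LC-MS/MS with equalised channel sums, K562 cells at 2×10^6 cells/mL were treated with 10 μM compound for 30 min, heated in aliquots for 3 min across 48°C-58°C, pooled, extracted in PBS with 0.5% NP-40 at 4°C, and centrifuged at 21,000xg for 90 min to give the soluble supernatant.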

Chain of UniProt Q15173 (Q15173 whole entry, looked up): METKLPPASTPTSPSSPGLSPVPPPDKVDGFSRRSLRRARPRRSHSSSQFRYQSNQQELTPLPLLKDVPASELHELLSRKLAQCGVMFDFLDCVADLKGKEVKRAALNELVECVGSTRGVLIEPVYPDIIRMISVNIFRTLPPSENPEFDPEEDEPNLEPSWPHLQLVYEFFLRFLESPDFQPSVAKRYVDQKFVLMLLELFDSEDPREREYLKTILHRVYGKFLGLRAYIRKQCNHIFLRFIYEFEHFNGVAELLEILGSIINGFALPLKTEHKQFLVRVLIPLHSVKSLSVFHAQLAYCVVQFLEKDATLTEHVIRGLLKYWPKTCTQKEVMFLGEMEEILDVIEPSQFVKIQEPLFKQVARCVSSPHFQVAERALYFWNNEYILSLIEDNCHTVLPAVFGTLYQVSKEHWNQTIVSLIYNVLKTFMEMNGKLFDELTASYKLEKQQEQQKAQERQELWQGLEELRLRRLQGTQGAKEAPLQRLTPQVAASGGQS
Chain of UniProt Q13523 (Q13523 whole entry, looked up): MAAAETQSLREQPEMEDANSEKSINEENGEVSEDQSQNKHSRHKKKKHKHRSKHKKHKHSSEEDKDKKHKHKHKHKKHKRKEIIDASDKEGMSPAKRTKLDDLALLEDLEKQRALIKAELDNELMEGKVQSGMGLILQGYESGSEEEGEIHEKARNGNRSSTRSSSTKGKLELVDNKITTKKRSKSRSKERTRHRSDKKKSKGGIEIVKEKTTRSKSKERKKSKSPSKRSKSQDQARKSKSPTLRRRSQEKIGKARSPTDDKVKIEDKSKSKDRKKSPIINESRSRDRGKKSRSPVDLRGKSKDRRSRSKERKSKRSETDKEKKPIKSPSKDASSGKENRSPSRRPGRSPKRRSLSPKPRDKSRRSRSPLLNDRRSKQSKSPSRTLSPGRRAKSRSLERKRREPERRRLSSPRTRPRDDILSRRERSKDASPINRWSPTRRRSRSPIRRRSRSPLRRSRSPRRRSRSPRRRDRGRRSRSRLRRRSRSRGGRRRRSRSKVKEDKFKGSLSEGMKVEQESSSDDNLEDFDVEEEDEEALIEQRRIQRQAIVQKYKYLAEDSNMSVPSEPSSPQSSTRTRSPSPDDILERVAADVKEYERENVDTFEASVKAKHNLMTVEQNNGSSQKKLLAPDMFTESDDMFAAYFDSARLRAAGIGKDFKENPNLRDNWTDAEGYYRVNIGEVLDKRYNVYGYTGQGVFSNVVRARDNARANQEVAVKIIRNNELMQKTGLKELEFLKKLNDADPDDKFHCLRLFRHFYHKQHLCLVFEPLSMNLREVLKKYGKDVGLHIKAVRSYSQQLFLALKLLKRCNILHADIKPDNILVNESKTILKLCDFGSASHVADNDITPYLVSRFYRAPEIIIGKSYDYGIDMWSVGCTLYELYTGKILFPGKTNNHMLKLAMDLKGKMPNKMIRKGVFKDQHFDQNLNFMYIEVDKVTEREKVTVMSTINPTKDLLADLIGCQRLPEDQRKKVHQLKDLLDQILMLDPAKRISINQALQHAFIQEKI
Chain of UniProt Q15365 (Q15365 whole entry, looked up): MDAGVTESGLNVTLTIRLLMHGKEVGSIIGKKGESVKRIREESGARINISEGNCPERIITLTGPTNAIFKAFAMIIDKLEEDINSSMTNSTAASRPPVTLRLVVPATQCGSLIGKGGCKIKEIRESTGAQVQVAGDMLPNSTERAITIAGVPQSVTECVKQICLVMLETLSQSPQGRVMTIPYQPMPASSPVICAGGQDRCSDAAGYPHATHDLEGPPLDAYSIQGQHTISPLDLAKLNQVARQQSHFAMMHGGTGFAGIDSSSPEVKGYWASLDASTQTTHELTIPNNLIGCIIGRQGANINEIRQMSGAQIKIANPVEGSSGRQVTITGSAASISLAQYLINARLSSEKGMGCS
Chain of UniProt Q9Y3E5 (Q9Y3E5 whole entry, looked up): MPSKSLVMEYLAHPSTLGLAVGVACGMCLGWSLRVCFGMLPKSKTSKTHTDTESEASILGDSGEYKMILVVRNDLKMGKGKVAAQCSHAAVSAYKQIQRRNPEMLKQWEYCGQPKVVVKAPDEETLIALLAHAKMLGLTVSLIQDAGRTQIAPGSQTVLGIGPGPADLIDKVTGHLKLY
Chain of UniProt Q9UHX1 (Q9UHX1 whole entry, looked up): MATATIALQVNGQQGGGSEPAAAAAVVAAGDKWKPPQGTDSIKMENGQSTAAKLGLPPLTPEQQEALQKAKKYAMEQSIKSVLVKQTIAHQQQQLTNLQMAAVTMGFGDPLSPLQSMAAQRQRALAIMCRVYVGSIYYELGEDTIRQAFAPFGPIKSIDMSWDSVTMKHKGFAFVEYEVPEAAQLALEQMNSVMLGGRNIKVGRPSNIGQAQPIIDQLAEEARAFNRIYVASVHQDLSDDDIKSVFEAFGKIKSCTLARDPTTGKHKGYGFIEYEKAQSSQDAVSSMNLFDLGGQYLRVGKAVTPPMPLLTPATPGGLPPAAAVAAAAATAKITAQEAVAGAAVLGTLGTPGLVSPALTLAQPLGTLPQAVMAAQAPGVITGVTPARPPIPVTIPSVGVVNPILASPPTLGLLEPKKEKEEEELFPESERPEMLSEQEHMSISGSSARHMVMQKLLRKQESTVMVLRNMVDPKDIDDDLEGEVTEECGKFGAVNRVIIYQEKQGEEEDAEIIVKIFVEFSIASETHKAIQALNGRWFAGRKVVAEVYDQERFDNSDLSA
Chain of UniProt Q8NEB9 (Q8NEB9 whole entry, looked up): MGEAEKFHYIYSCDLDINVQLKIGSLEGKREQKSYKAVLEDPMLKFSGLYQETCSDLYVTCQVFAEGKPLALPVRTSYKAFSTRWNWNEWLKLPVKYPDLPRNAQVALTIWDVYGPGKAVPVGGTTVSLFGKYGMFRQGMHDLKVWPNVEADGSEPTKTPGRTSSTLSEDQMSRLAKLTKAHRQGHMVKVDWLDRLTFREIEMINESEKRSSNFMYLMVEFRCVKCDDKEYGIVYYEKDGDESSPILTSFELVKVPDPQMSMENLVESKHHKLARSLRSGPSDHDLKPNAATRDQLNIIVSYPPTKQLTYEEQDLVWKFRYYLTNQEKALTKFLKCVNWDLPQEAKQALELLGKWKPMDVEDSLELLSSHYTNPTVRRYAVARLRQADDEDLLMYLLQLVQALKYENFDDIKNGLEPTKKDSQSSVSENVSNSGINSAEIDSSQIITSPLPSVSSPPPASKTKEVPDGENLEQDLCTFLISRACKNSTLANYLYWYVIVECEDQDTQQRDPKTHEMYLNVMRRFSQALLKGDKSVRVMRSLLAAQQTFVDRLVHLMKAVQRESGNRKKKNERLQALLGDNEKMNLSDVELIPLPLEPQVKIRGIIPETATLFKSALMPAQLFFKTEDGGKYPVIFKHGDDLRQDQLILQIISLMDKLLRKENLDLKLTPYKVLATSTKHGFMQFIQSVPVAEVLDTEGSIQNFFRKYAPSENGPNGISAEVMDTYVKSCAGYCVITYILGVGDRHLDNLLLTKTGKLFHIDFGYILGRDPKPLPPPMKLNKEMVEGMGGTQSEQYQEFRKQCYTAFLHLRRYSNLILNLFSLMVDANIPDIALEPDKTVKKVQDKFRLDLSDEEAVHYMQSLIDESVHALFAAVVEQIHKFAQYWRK
Chain of UniProt Q9Y5K3 (Q9Y5K3 whole entry, looked up): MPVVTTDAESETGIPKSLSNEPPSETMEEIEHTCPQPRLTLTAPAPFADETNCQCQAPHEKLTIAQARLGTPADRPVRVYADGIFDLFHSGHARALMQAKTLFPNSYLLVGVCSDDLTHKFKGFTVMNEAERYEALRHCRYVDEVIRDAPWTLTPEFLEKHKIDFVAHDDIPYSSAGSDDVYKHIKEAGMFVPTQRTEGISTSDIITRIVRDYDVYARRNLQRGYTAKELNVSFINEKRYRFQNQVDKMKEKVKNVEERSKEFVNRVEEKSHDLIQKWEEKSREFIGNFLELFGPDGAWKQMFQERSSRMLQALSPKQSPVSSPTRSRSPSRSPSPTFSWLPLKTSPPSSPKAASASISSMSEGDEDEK
Chain of UniProt Q9Y478 (Q9Y478 whole entry, looked up): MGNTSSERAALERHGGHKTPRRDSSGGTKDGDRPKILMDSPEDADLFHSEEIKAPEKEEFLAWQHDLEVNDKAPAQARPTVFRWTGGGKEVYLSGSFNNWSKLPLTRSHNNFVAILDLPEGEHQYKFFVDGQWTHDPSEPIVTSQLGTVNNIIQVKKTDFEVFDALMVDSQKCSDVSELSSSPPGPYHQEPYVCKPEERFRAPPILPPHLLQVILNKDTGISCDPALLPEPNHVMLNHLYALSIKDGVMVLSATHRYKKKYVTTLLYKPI
Chain of UniProt Q9BRX2 (Q9BRX2 whole entry, looked up): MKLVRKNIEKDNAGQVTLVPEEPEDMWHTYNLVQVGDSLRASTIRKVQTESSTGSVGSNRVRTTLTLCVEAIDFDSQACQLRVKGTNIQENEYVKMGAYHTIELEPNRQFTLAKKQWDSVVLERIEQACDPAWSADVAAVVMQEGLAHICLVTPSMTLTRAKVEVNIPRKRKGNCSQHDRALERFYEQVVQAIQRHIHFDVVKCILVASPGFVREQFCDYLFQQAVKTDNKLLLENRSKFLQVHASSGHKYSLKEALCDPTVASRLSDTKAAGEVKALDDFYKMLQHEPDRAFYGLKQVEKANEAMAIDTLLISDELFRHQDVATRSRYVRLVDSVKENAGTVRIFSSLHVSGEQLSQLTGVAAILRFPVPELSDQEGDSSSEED
Chain of UniProt Q9H300 (Q9H300 whole entry, looked up): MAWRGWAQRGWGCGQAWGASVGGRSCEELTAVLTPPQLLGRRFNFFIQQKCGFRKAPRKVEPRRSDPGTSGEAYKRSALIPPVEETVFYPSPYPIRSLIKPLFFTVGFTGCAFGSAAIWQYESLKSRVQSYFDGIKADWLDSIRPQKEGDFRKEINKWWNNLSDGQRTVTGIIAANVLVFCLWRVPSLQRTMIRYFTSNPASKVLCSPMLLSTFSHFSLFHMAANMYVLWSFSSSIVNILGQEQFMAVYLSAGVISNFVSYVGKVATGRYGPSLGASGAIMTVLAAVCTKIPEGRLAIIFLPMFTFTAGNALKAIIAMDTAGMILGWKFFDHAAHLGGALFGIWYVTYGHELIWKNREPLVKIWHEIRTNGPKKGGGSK

log2 fold change, inactive:
PHLDB1 isoform 2 (UniProt Q86UU1) -0.005
PDE2A (UniProt O00408) 0.015
PRPF4B (UniProt Q13523) 0.09
PAK4 (UniProt O96013) -0.002
POLD1 (UniProt P28340) 0.001
PPP2R5A (UniProt Q15172) 0.001
PCBP1 (UniProt Q15365) -0.042
PSMA3 (UniProt H0YJ03) -0.059
PELO (UniProt Q9BRX2) 0.05
PPIL1 (UniProt Q9Y3C6) 0.052
PRPF38A (UniProt Q8NAV1) 0.036
PHC3 isoform 7 (UniProt Q8NDX5) -0.215
PRPF31 (UniProt Q8WWY3) 0.025
PIKFYVE (UniProt Q9Y2I7) 0.003
PRKAB1 (UniProt Q9Y478) -0.145
PRKAG1 isoform 3 (UniProt P54619) -0.018
PTTG1 (UniProt O95997) -0.027
PTDSS1 (UniProt P48651) 0.147
POM121 (UniProt Q96HA1) -0.051
PUM1 isoform 3 (UniProt Q14671) 0.045
PPP2R5B (UniProt Q15173) -0.321
PCYT1B (UniProt Q9Y5K3) 0.057
PRKAR1A (UniProt P10644) 0.389
PDCD4 (UniProt Q53EL6) -0.002
POGZ (UniProt Q7Z3K3) 0.101
PUF60 (UniProt Q9UHX1) -0.017
PTRH2 (UniProt Q9Y3E5) 0.019
POLR3K (UniProt Q9Y2Y1) 0.113
PSMD5 (UniProt Q16401) 0.017
PSMD2 (UniProt Q13200) -0.002
PPT2 isoform 3 (UniProt Q9UMR5) -0.04
PRKAR2B (UniProt P31323) -0.166
PARP16 isoform 3 (UniProt Q8N5Y8) 0.074
PTGR2 (UniProt Q8N8N7) 0.043
PARL (UniProt Q9H300) 0.018
PIK3C3 (UniProt Q8NEB9) 0.039
PDCD6 (UniProt O75340) 0.024
PTP4A2 (UniProt Q12974) -0.019

log2 fold change, active:
PMM1 (UniProt Q92871) -0.415
